Assay outcomes from PubChem BioAssay.
HepG2 viability: counter-screen for TGF-b inhibitors: cytotoxicity in HepG2 cells; HepG2 CAGA-GFP viability, ATP luminescence, 18 h; Potency, µM (titrated, usually from 46.1 µM), for the others: at the top dose activity change, negative = cytotoxicity, actives largely listed as cytotoxic; hit rate 0.76% among 410,000
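CellTiter-Glo luminescence gave cytotoxicity after 18 hours at 37 degrees C. The cells were HepG2 CAGA-GFP in 1% FBS DMEM, stimulated with 500 pg/mL TGF-beta after compound addition. %Activity was normalised to no-cell wells (complete cell-killing) and DMSO (no toxicity), and curves were fitted and classified.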
TGFb SMAD3 inh: blocks TGF-b signaling | Potency, µM (doses to about 46.1 µM), for inactives: top-dose activity, negative = inhibition, hits mostly inhibitors | AID 588855 | HepG2 CAGA-GFP TGF-b/SMAD3 reporter, GFP fluorescence, 18 h; TGF-beta stimulated, 500 pg/mL final | hit rate 1.2% among 410,000; note: % is set by controls: 0 for no effect and ±100 for the full control effect; nearly all actives have a fitted effect of over 65% in size
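HEPG2 CAGA-GFP cells (1000/well, DMEM with 1% FBS) were pre-incubated 2 h at 37 degrees C, given compound by pin tool, then stimulated with TGF-beta at 500 pg/mL final for 18 h before per-cell GFP fluorescence imaging.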
HT1080-NT tox: kills 2HG-producing HT-1080-NT fibrosarcoma cells. HT-1080-NT fibrosarcoma viability, CellTiter-Glo ATP luminescence, 48 h. Potency, µM (highest dose often 46.1 µM), inactives show at the highest dose activity, negative = less viability, hits mostly cytotoxic. hit rate 1.6% among 360,000. AID 686970;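 note: NT is the 2HG producing partner of a matched IDH1 knockdown line; 0% = DMSO-treated cells and -100% = media-only wells without cells; nearly all actives have a fitted effect of over 55% in size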
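HT-1080-NT; 750 cells/well; 5% FBS RPMI; 48 h compound, 37 degrees C; CellTiter-Glo luminescence; curve fitting and curve-class assignment.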
KB-3-1 tox: KB-3-1 parental cell cytotoxicity; KB-3-1 viability, CellTiter-Glo ATP luminescence, 72 h; Potency, µM (doses to about 46.1 µM), most hits filed as cytotoxic; hit rate 1.4% among 400,000; AID 1347075; note: % is set by controls: 0 for no effect and ±100 for the full control effect; nearly all actives have a fitted effect of over 60% in size
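Cytotoxicity measured as CellTiter-Glo luminescence after 72 h at 37 C. Compound titrations were pinned onto drug-naive KB-3-1 parental adenocarcinoma cells grown in DMEM with 10% FBS, and normalized data fitted to concentration-response curves.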
HT1080 IDH1KD tx: toxicity to HT-1080 IDH1 knockdown cells (counter line); Potency, µM (top dose mostly 46.1 µM), inactives show at the highest dose activity, negative = toxicity, usual class: cytotoxic; hit rate 2% among 360,000; AID 686971; HT-1080 IDH1 knockdown viability, ATP luminescence, 48 h;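 note: 0% = DMSO wells and -100% = cell-free medium wells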
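HT-1080-IDH1KD cells (IDH1 knocked down), 750/well in RPMI with 5% FBS, treated with compound 48 h at 37 degrees C. Viability by CellTiter-Glo luminescence, normalised to DMSO and no-cell wells; concentration-response curves classed.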
KB-V1 cytotox: kills drug-selected multidrug resistant KB-V1 cells; KB-V1 MDR cells viability, CellTiter-Glo, 72 h; Potency, µM (series often up to 46.1 µM), usual class: cytotoxic; hit rate 3.4% among 400,000; AID 1347076; note: % is set by controls: 0 for no effect and ±100 for the full control effect; nearly all actives have a fitted effect of over 60% in size
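Drug-selected KB-V1 cells, grown in DMEM lacking phenol red with 10% FBS, receive compound titrations; after three days at 37 degrees C, surviving cell ATP is quantified by CellTiter-Glo luminescence and responses normalized and curve-fitted.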
Starred values were filed as active, the others as inactive; i = inactive; ? = inconclusive; . = no result shown; [ ] = remark or other dose. Compounds with a hit are over-represented: about 6.6% of the library has one in this group of screens. Calls come from the whole dose curve; as a rule, active = well fitted curve in the direction sought with a large enough effect; inconclusive = small, poorly fitted or top-dose-only effect, or another doubt; inactive = no such curve, though single readings can be large; an effect the other way counts as inactive or inconclusive. Potency is the fitted concentration of half-maximal effect.

SMILES	HepG2 viability	TGFb SMAD3 inh	HT1080-NT tox	KB-3-1 tox	HT1080 IDH1KD tx	KB-V1 cytotox
O=C1N/C(=N\N=C\c2ccc3ncccc3c2)SC1Cc1ccc(SC(F)F)cc1 (configuration not stated)	-17%	48%	-7%	i	14%	?
CCOC(=O)N1C/C(=C\c2ccccc2)C(=O)/C(=C/c2ccccc2)C1	-45%	2µM*	?	?	?	i
Cc1nc(Nc2ccc(S(=O)(=O)N3CCCCC3C)cc2)c2nnn(Cc3ccccc3)c2n1 (configuration not stated)	-1%	?	-1%	16µM*	21%	2.3µM*
CCOC(=O)c1c(S(=O)(=O)NCC(=O)N(C)Cc2ccccc2)c(C)n(C)c1C	-8%	6%	.	i	.	i
COc1ccccc1C1NC(c2ccc3c(c2)OCO3)=CC(c2cc(Cl)ccc2O)N1 (configuration not stated)	-30%	?	.	i	.	i
Cc1ccc(Cn2nnnc2CN2CCC(c3nc4ccc(Cl)cc4[nH]3)CC2)cc1	1%	-24%	-11%	18µM*	?	3.3µM*
OC[C@@H]1CN(Cc2cccs2)C[C@H](n2cnc3c(NCc4ccco4)ncnc32)O1	-3%	0%	?	i	0%	i
COc1cc(C2CC(=O)N(Cc3ccc(F)cc3)c3ccccc3S2)cc(OC)c1OC (configuration not stated)	-30%	?	.	?	.	12µM*
CC(=O)c1cccc(CN2CCC(C(=O)Nc3ccc(-c4cccc(C)c4)cc3)CC2)c1	-107%	?	?	?	21µM*	i
C#CCOCCOCCOCCNc1nc(N2CCN(C(=O)CCCCCCCCCCNC(=O)[C@H](CCCCN)n3cc(CCO)nn3)CC2)nc(N2CCN(C(=O)CCCCCCCCCCNC(=O)[C@H](CCCN=C(N)N)n3cc(C[C@@H](C)CC)nn3)CC2)n1	-109%	?	?	?	?	i
CC(=O)c1sc(NC(=O)CCS(=O)(=O)c2ccc(F)cc2)nc1C	-97%	?	?	i	?	i
Cc1cc2ncn(CCOc3ccccc3)c2cc1C	-8%	0%	-7%	i	-17%	23µM*
COc1ccc(NC(=O)CN(c2ccc([N+](=O)[O-])cc2)S(=O)(=O)c2ccccc2)cc1	13%	?	-29%	i	?	16µM*
Cc1cc(=O)[nH]c(N/N=C/c2ccccc2Cl)n1	-17%	-23%	10%	i	0%	i
COc1ccc2sc(-c3ccccc3OC)c(-c3ccc(OCCN4CCOCC4)cc3)c2c1	1%	-2%	-19%	i	-25%	i
CC(C)CC(C(=O)OCC(=O)N1CCN(c2ccccc2)CC1)N1C(=O)c2ccccc2C1=O (configuration not stated)	-7%	-3%	-1%	i	0%	16µM*
CCOc1ccc(-c2cc(NC(=O)Nc3ccccc3Cl)c(C(=O)OC)s2)cc1	-17%	-9%	.	i	.	i
O=CNc1cc(-c2cccc(F)c2)cn2c(-c3ccc(F)c(Cl)c3)cnc12	-18%	-21%	-11%	?	?	23µM*
OC(c1ccccc1)(c1nc(-c2cccc(F)c2)cs1)C(F)(F)F (configuration not stated)	-89%	?	18µM*	i	?	i
O=C(Nc1ccon1)C(Sc1ccccc1)c1ccccc1 (configuration not stated)	-16%	?	2%	i	-3%	i
Cn1c(=O)n(C)c2cc(NS(=O)(=O)c3ccc(C(C)(C)C)cc3)ccc21	-8%	-24%	-22%	i	?	?
CCc1ccc(NC(=O)c2nc(SCc3ccccc3F)ncc2Cl)cc1	6%	21%	.	i	.	i
CCNC(=O)C1CCCN1S(=O)(=O)c1ccc2ccccc2c1 (configuration not stated)	-3%	0%	-4%	?	0%	i
COc1ccc(/C=C\C(=O)c2c(O)ccc3c(C)cc(=O)oc23)cc1OC	-53%	?	?	16µM*	?	21µM*
CN(C)CCCN1c2ccccc2Sc2ccc3ccccc3c21	-73%	?	-17%	?	?	18µM*
